CSC inhib = blocks cancer stem cells. cancer stem cell-like cells viability, luminescence. inhibition, % at 7.5 µM. 300,000 tested, 1.1% active. AID 2717; in the data active = inhibition above about 75%; inconclusive = no clear call, values can overlap the other calls; tested in HMLE shEcad cells
Gli-Sufu antag = antagonists of Gli-Sufu signaling. Sufu-KO-LIGHT fibroblasts, Gli luciferase reporter luminescence. inhibition, % at 5 µM. 340,000 tested, 0.74% active. AID 588413;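 active = inhibition above about 55%, limit read from the data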;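 note: 0% = DMSO-treated cells and 100% = wells with medium but no cells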
Mdm2 MdmX PPI = disrupts the human Mdm2-MdmX interaction; O15151+Q00987; SaOS-2 split-luciferase Mdm2/MdmX complementation, luminescence; inhibition, % at 8 µM; 330,000 tested, 3% active;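 active = inhibition of at least 50% at 8 µM in the primary screen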
Target sequence (O15151 whole entry, looked up): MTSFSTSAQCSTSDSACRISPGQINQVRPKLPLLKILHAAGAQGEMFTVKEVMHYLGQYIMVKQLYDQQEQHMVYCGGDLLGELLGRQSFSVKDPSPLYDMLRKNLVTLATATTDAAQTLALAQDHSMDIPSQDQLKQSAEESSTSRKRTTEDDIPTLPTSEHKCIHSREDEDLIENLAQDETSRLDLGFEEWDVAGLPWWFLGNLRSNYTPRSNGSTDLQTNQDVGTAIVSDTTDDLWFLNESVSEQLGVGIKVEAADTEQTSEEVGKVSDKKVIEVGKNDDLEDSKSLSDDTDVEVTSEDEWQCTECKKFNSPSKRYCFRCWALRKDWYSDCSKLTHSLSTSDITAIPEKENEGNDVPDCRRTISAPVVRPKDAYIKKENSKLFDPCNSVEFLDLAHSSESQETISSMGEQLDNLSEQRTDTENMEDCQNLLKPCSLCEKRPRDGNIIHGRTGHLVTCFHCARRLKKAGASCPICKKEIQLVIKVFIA
Target sequence (Q00987 whole entry, looked up): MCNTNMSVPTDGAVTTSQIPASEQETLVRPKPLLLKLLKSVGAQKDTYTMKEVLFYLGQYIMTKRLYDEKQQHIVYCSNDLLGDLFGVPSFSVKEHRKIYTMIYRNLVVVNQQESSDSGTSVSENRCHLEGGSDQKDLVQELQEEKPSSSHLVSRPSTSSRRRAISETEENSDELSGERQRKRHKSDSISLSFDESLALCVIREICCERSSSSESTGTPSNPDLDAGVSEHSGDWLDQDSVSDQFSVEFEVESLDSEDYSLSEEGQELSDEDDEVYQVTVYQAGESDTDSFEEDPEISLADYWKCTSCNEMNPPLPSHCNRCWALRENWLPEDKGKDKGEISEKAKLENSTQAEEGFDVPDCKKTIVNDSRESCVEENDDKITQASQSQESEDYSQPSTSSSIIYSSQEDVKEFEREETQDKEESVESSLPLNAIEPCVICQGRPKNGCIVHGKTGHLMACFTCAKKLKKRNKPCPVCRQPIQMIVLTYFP
Beta apoptosis = blocks beta cell apoptosis; AID 435005; INS-1E cytokine-induced death, ATP luminescence, 48 h; percent of positive-control rescue, neutral wells zero; 300,000 tested, 0.8% active; protection from apoptosis, % (test concentration not listed);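 active = Every replicate reaches about 75%, or at least half do and their mean reaches it too, limit read from the data; inconclusive = At least half of replicates reach the limit but their mean does not; inactive = Under half of replicates reach the limit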;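 note: 0% = cytokine-treated negative control wells and 100% = positive control rescue; higher means more ATP so stronger rescue from cytokine killing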
PAX8 inh HTS = inhibitors of PAX8 transcriptional activity in RMG-I cells; inhibition, % at 12.6 µM; AID 652154; RMG-I TPO-luciferase reporter, SteadyGlo, 24 h; 360,000 tested, 1.2% active;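 active = mean replicate inhibition at least 60% with every replicate also reaching 60%; inconclusive = only one of the two criteria is met; inactive = mean below 60% and not all replicates reaching 60%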;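 note: luciferase light reporting Pax8 driven TPO promoter activity; plate controls were median of neutral control wells for no effect and mitoxantrone controls for full effect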
Shn3 3UTR inh = reduces Shn3 3'UTR luciferase signal in osteoblasts | Clone20 osteoblast Shn3 3'UTR firefly luciferase, 24 h | inhibition, % at 12.5 µM | 360,000 tested, 0.52% active;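 active = mean inhibition of at least 75% with every replicate also reaching 75%; inconclusive = mean inhibition at least 75% but some replicate below; inactive = mean inhibition below 75%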;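 note: 0% = median of neutral control wells and 100% = pilot-screen positive control compound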
Mdm2-MdmX conf = human Mdm2/MdmX binding inhibition, confirmed; shares compounds with Mdm2 MdmX PPI; 10,000 tested, 55% active; inhibition, % at 8 µM; luminescent assay; in the data active = inhibition above about 40%
FLuc counter = counter-screen for Mdm2/MdmX inhibitors: full-length luciferase; inhibition, % at 8 µM; shares compounds with Mdm2 MdmX PPI; 6,200 tested, 77% active; SaOS-2 full-length luciferase counterscreen, luminescence;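 active = mean inhibition at 8 µM reaching about 37%, which flags the compound as non-specific, limit read from the data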;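 note: p53-null SaOS-2 cells with luciferase driven by a doxycycline-inducible promoter; compound on cells about two nights before reading with doxycycline added after day one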
* = called active by the depositor; ? = inconclusive; nt = no result given; ! = not active in a repeat. Shown are actives, neighbours in structure and some others; about 4% of the full set was active somewhere.

SMILES | CSC inhib | Gli-Sufu antag | Mdm2 MdmX PPI | Beta apoptosis | PAX8 inh HTS | Shn3 3UTR inh | Mdm2-MdmX conf | others
CCCCCCCCCCCCCCCC[n+]1cccc(C(=O)N(CC)CC)c1 | 143* | 72*! | 77* | 91* | 64* | 76 | 66* | FLuc counter=18
CNC[C@H]1Oc2ccc(NC(=O)NC(C)C)cc2C(=O)N([C@@H](C)CO)C[C@H]1C | nt | nt | nt | nt | -5 | nt | nt
O=C(Nc1ccc(Oc2cccnc2)cc1)c1ccc([N+](=O)[O-])cc1 | nt | nt | 3 | 18 | 7 | 17 | nt
Cc1ccc([N+](=O)[O-])cc1N(CC(=O)Nc1ccc(S(=O)(=O)Nc2cccc(C(F)(F)F)c2)cc1)S(C)(=O)=O | 100* | nt | 55* | 99* | nt | 44 | 45* | FLuc counter=39*
C[C@H]1CN([C@@H](C)CO)C(=O)c2cc(N(C)C)ccc2O[C@@H]1CN(C)CC1CCCCC1 | nt | nt | nt | nt | -3 | nt | nt
O=C(C[C@@H]1CC[C@@H](NC(=O)CCN2CCCCC2)[C@@H](CO)O1)NCc1ccc(Cl)c(Cl)c1 | nt | nt | nt | nt | -2 | nt | nt
NC1=NC(=Nc2ccc(Cl)cc2)c2ccccc21 | 28 | 2 | 55* | -7 | -9 | -1 | -12
N=C(N)N=Nc1c(O)[nH]c2ccc(Br)cc12 | -12 | 25 | 40 | 3 | -6 | 10 | nt
CCn1c(=O)cc(SCC(=O)N2CCN(C(=O)c3ccco3)CC2)c2ccccc21 | -4 | 25 | 53* | -7 | nt | -16 | 32
COc1ccc(-c2cc3c(=O)n(CC(=O)NCc4ccc(C)cc4)ncn3n2)cc1 | 13 | -6 | 95* | 17 | -2 | -26 | -8
O=C(Cn1cnc2c(oc3nc4c(cc32)CCCC4)c1=O)Nc1cccc(Cl)c1 | -1 | 15 | 57* | 1 | -18 | 15 | 2
O=C(c1cccc(F)c1)N1CC(=O)N2[C@H](C1)[C@@H](c1ccc(C3=CCCC3)cc1)[C@@H]2CO | nt | nt | nt | nt | 0 | nt | nt
Cc1cc2cc(CN(Cc3ccco3)S(=O)(=O)c3c(C)ccc4nsnc34)c(=O)[nH]c2cc1C | 19 | 0 | 61* | -3 | nt | 11 | 54* | FLuc counter=54*
COCCn1c(=NC(=O)c2ccc(S(=O)(=O)N3CCOCC3)cc2)sc2cc(S(N)(=O)=O)ccc21 | -12 | 21 | 11 | -7 | -3 | 24 | nt
COc1ccc(S(=O)(=O)N2CCCCN3[C@H](CO)[C@@H](c4ccc(C#CC5CC5)cc4)[C@H]3C2)cc1 | nt | nt | nt | nt | 2 | nt | nt
CC(=O)Nc1ccc(-c2cn3cc(C)ccc3n2)cc1 | -10 | -83 | -56 | -3 | -46 | -14 | nt
CCOC(=O)c1c(C)[nH]c(C(=O)OCC(=O)Nc2cc(C)ccc2OC)c1C | nt | 6 | 99* | 5 | nt | 25 | 6
C[C@@H]1CN([C@H](C)CO)C(=O)c2cc(NC(=O)Nc3cccc4ccccc34)ccc2O[C@H]1CN(C)Cc1ccc(C(F)(F)F)cc1 | nt | 4 | 56* | nt | 60 | 12 | 29 | FLuc counter=81*
CN(C)CC#Cc1cccc(-c2nc(C(=O)N[C@@H]3CCN(Cc4ccccc4)C3)cc3c2[C@@H](CCO)N(S(=O)C(C)(C)C)C3)c1 (stereo partly specified) | nt | nt | nt | nt | 2 | nt | nt
COc1ccccc1-c1ccc([C@@H]2[C@@H](C#N)N(C(=O)C3CC3)[C@@H]2CO)cc1 | nt | nt | nt | nt | -4 | nt | nt
CCC(=O)N1C[C@H](C)[C@@H](OC)CN(C)C(=O)c2ccc(NC(=O)c3ccccc3)cc2OC[C@@H]1C | nt | nt | nt | nt | -20 | nt | nt
Cc1ccccc1-c1ccc2c(c1)O[C@@H](CN(C)C(=O)Nc1ccc(C(F)(F)F)cc1)[C@@H](C)CN([C@@H](C)CO)S2(=O)=O | nt | nt | nt | nt | 14 | nt | nt
COc1ccc(S(=O)(=O)N(C)C[C@H]2Oc3ccc(NS(=O)(=O)c4cn(C)cn4)cc3CC(=O)N([C@@H](C)CO)C[C@@H]2C)cc1 | nt | nt | nt | nt | -3 | nt | nt
C[C@H]1CCCCO[C@@H](CN(C)Cc2ccc(C(F)(F)F)cc2)[C@@H](C)CN([C@@H](C)CO)C(=O)c2cc(NC(=O)CCC(F)(F)F)ccc2O1 | nt | nt | nt | nt | 7 | nt | nt
O=C(c1cccnc1)N1C[C@H]2[C@@H](c3ccccc31)[C@H](CO)N2Cc1ccc2c(c1)OCO2 | nt | nt | nt | nt | 7 | nt | nt
SMILES | CSC inhib | Gli-Sufu antag | Mdm2 MdmX PPI | Beta apoptosis | PAX8 inh HTS | Shn3 3UTR inh | Mdm2-MdmX conf | others
COc1cc(CNC(C)c2ccccc2)cc(Br)c1OCc1ccc(F)cc1 (stereo unspecified) | 56 | 31 | 60* | 113* | 23 | 21 | 63* | FLuc counter=75*
O=C(CN1C(=O)CS/C1=C\c1nc(-c2ccc(Cl)cc2)cs1)Nc1cccnc1Cl | -7 | -3 | 79* | 1 | -11 | 1 | 19
COc1ccccc1-c1cc(C(=O)Nc2cc(C)nn2-c2ccccc2)no1 | 40 | -2 | 57* | 10 | nt | 22 | 62* | FLuc counter=45*
Nc1nonc1-n1nnc(C(=O)N/N=C/c2cc(Br)ccc2O)c1CNc1ccccc1 | 97* | 17 | 69* | 97* | 55 | 59 | 66* | FLuc counter=30
COCc1ccc(CN2CCC(C(=O)Nc3cccc(-c4cccc(Cl)c4)c3)CC2)o1 | 0 | 16 | 78* | -1 | 7 | 34 | 54* | FLuc counter=58*
CNC(=O)C[C@H]1CC[C@H]2[C@H](COc3ccc(NC(=O)c4ccc(OC)cc4)cc3C(=O)N2C)O1 | nt | nt | nt | nt | -21 | nt | nt
COc1ccc(C(NC(C)=O)c2cc(Cl)c3cccnc3c2O)cc1 (stereo unspecified) | 107* | 14 | 76* | 95* | 44 | 90* | 71* | FLuc counter=29
CN1C(=O)c2cc(NC(=O)c3ccc(F)c(F)c3)ccc2OC[C@H]2O[C@@H](CC(=O)N[C@@H]3CCN(Cc4ccccc4)C3)CC[C@@H]21 | nt | nt | nt | nt | 21 | nt | nt
COc1cc(-c2noc(C)c2C#CC2(O)CCCCC2)cc(OC)c1OC | 8 | 17 | 61* | -5 | -12 | 15 | 43* | FLuc counter=84*
CN(C)/C=C/C(=O)c1ccc(Br)s1 | -2 | -21 | -10 | -4 | -29 | -35 | nt
OC[C@@H]1Nc2ccc(C#Cc3ccc(F)cc3)cc2[C@H]2[C@@H]1CCN2Cc1ccc2c(c1)OCO2 | nt | nt | nt | nt | -1 | nt | nt
COc1cccc(C#Cc2ccc([C@@H]3[C@H]4CN(S(=O)(=O)c5ccccc5C)CC(=O)N4[C@H]3CO)cc2)c1 | nt | nt | nt | nt | 2 | nt | nt
C[C@@H]1CN([C@H](C)CO)C(=O)Cc2cc(NC(=O)C3CCCCC3)ccc2O[C@H]1CN(C)Cc1ccc(C(=O)O)cc1 | nt | nt | nt | nt | -5 | nt | nt
